# This is a sample that favours compounds with a hit; in the whole collection about 12% have one here.
# HP1b binding inh – blocks HP1-beta chromodomain binding to methylated histone tails | actives 0.56% (n = 390,000) | Potency, µM (highest dose often 114 µM), for inactives: at the top dose activity change, negative = inhibition, most hits filed as inhibitors | P83916 | AlphaScreen HP1-beta / biotin-H3K9me3 peptide binding; also: potency is read from the fitted curve at half-maximal effect; nearly all actives have a fitted effect of over 70% in size
# Target sequence (P83916 whole entry, looked up): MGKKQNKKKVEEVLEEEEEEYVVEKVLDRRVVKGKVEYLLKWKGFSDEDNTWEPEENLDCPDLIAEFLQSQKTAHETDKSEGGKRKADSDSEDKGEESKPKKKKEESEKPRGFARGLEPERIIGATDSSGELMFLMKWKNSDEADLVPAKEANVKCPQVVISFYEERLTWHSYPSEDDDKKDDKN
#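 HP1-beta protein (50 nM final) preincubated 30 min at room temperature with biotinylated H3(1-18)K9me3 peptide (50 nM) in PBS pH 7.4, 0.01% Tween-20, then compound added for 30 min. AlphaScreen streptavidin donor/nickel chelate acceptor beads (10 ug/mL final), 30 min dark, luminescence read.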
# PI5P4K alpha inh – blocks human PI5P4K alpha kinase activity; max response, %; P48426; actives 1.2% (n = 330,000); PI5P4Kalpha enzyme, ADP-Glo luminescence, 60 min; active compounds read low; active = max response of -50% or lower; inconclusive = between -30% and -50%; inactive = -30% or higher; also: value at the top dose of about 77 µM; % is scaled to controls: 0 for no effect and ±100 for the full control effect
#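 Enzyme plus substrate dispensed, test compounds pinned in, then ATP (5 microM final) added. After 60 min at RT, ADP-Glo reagent 1 for 45 min and reagent 2 for 30 min preceded luminescence imaging.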
# PLK1 PBD inh – inhibitors of human PLK1 polo-box domain binding. Plk1 PBD binding of FITC phosphopeptide, fluorescence polarization. Potency, µM, inactives show max response, negative = inhibition, usual class: inhibitors. actives 2.8% (n = 360,000). AID 720504; also: potency is read from the fitted curve at half-maximal effect; series mostly up to about 57 µM; % is scaled to controls: 0 for no effect and ±100 for the full control effect; nearly all actives have a fitted effect of over 65% in size
# Target sequence (P53350 whole entry, looked up, the tested form may be a part): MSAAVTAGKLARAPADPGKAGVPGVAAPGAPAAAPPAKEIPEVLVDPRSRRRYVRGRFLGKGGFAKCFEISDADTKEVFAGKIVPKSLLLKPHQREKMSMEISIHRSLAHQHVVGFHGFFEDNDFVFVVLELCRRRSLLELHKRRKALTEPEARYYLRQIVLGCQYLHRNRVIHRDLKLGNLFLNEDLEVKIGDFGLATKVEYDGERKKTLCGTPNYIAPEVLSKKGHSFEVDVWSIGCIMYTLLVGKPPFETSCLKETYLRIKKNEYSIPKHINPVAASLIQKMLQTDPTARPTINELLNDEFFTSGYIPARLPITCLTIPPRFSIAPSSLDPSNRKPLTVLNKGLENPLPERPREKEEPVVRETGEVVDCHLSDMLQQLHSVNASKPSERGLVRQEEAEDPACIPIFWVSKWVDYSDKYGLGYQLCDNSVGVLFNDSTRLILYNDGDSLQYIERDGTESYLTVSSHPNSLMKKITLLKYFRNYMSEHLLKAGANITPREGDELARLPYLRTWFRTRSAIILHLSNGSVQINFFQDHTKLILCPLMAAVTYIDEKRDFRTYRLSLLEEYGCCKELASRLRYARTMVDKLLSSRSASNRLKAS
# JMJD2A Tudor inh – JMJD2A Tudor domain (human) inhibition; O75164; AlphaScreen JMJD2A-Tudor / H3K4me3 peptide binding; Potency, µM (highest dose often 114 µM), for the others: at the highest dose activity change, negative = inhibition, actives largely listed as inhibitors; actives 4.4% (n = 390,000); also: potency is read from the fitted curve at half-maximal effect; % is scaled to controls: 0 for no effect and ±100 for the full control effect; nearly all actives have a fitted effect of over 50% in size
# G9a inh – inhibitors of human histone lysine methyltransferase G9a; AID 504332; Potency, µM (highest dose often 102 µM), without a hit: at the highest dose activity, negative = inhibition, usual class: inhibitors; Q96KQ7; G9a H3K9 monomethylation, AlphaScreen, 2 h; actives 8.8% (n = 350,000); also: potency is read from the fitted curve at half-maximal effect; % is scaled to controls: 0 for no effect and ±100 for the full control effect; nearly all actives have a fitted effect of over 75% in size
#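 Signal arises when biotinylated H3K9 peptide, once monomethylated, bridges streptavidin donor and antibody-captured acceptor beads. Enzyme at 20 nM was preincubated 15 min with test compounds; peptide 500 nM and SAM 20 uM then reacted for 2 h.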
# BAZ2B block – blocks human BAZ2B | Q9UIF8 | AlphaScreen BAZ2B-H3K14Ac peptide displacement | Potency, µM (top dose mostly 114 µM), for the others: at the highest dose activity change, negative = inhibition, hits mostly inhibitors | actives 4.4% (n = 360,000) | AID 504333; also: potency is read from the fitted curve at half-maximal effect; % is scaled to controls: 0 for no effect and ±100 for the full control effect; nearly all actives have a fitted effect of over 60% in size
#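 BAZ2B 50 nM plus b-H3(5-23)K14Ac 50 nM, PBS pH 7.4/0.01% Tween-20, 30 min RT; compound added (max 110 uM), 30 min RT; streptavidin donor/Ni-chelate acceptor beads 10 ug/mL final, 20 min dark; AlphaScreen read.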
# Active calls of the source: *; ? = inconclusive; · = not tested or not shown; [ ] = another dose, or the depositor's remark. Unless noted, calls follow the shape of the dose curve; as a rule, active = well fitted curve in the direction sought with a large enough effect; inconclusive = small, poorly fitted or top-dose-only effect, or another doubt; inactive = no such curve, though single readings can be large; an effect the other way counts as inactive or inconclusive.
SMILES,HP1b binding inh,PI5P4K alpha inh,PLK1 PBD inh,JMJD2A Tudor inh,G9a inh,BAZ2B block
CSCc1nc2sc(C(=O)Nc3nc(C)cs3)c(C)c2c(=O)[nH]1,35.9%,?,8.0%,-13.8%,44.7µM*,?
O=C(Nc1ccc(C(=O)Nc2ccc(C(=O)Nc3ccc(S(=O)(=O)O)c4cc(S(=O)(=O)O)cc(S(=O)(=O)O)c34)cc2)cc1)Nc1ccc(C(=O)Nc2ccc(C(=O)Nc3ccc(S(=O)(=O)O)c4cc(S(=O)(=O)O)cc(S(=O)(=O)O)c34)cc2)cc1,·,·,·,·,1.26µM*,·
CCn1c(CNC(=O)c2cccc(C)c2)nnc1SCC(=O)NC1=NCCS1,16.7%,-1.5,-12.4%,-1.8%,-46.3%,-14.5%
OC(C#CCN1CCCCC1)c1ccccc1 (configuration not stated),14.9%,0.1,-6.4%,0.8%,?,·
O=c1[nH][nH]cc1C=Nc1ccccc1Cl,18.2%,-10.7,-3.0%,-14.0%,-8.2%,-33.0%
CCC(=O)Oc1ccc2c(c1)O/C(=C\c1ccco1)C2=O,?,-65.4*,?,-30.3%,50.1µM*,?
CC(C)c1ccc(NC(=O)Cc2ccc(NC3=NC4CS(=O)(=O)CC4S3)cc2)cc1 (configuration not stated),35.1%,8.5,-4.9%,-20.8%,-7.8%,-4.0%
CCc1ccc(NC(=O)Cc2c(C(=O)O)n(C)c3ccccc23)cc1,20.8%,-0.3,-1.0%,-12.6%,?,28.2µM*
O=C(C#Cc1ccccc1)c1ccco1,53.9%,0.3,3.36µM*,-5.3%,39.8µM*,1.6%
CC(C)COc1ccc(C(=O)N(Cc2ccc(N(C)C)cc2)Cc2ccco2)cc1,-15.0%,·,·,14.1µM*,15.8µM*,12.6µM*
Cc1ccccc1NC(=S)NC1CCCC1,10.6%,-1.8,-12.9%,-8.2%,-7.1%,8.2%
COc1ccccc1CNC(=O)CSc1ccsc1[N+](=O)[O-],55.0%,?,-24.4%,-26.1%,50.1µM*,?
COc1ccccc1C1Nc2cccc3cccc(c23)N1,?,-0.8,-16.2%,50.1µM*,?,50.1µM*
CN1CCN(CC(=O)N2CCn3c4c(c5cc(C6CCCCC6)ccc53)CCCC42)CC1 (configuration not stated),?,-26.3,-3.5%,39.8µM*,?,35.5µM*
Cc1cccc(C)c1NC(=O)C(c1ccncc1)n1c(=O)c(-c2ccco2)nc2ccccc21 (configuration not stated),·,?,-20.8%,·,·,·
O=C(COC(=O)CNS(=O)(=O)c1ccc(Cl)cc1)NC1CCCCC1,3.8%,1.6,-4.6%,-3.7%,-6.6%,2.6%
CCOc1ccc(C(C)=O)cc1COC(=O)c1ccccc1C(=O)N(C)Cc1ccccc1,6.4%,-7.2,-16.5%,-21.2%,-42.0%,6.4%
O=C(CSC(=O)c1ccccc1)Nc1ccccc1F,?,-13.7,3.36µM*,-15.2%,·,·
CCOC(=O)O[C@]1(C(=O)COC(=O)CC)CC[C@@H]2[C@@H]3CCC4=CC(=O)C=C[C@@]4(C)[C@H]3[C@H](O)C[C@]21C,·,·,·,·,22.6%[21.5 µM],·
Cc1c(C(=O)N(Cc2ccc(N(C)C)cc2)Cc2ccco2)oc2cc(Br)ccc12,?,·,·,17.8µM*,?,?
COc1ccc(N(C)C(=O)C2CCCN2S(=O)(=O)c2cccc3nsnc23)c(OC)c1 (configuration not stated),63.5%,-9.1,-5.0%,-24.4%,-2.8%,-3.8%
CS(=O)(=O)N1CCN(C2C3CC4CC(C3)CC2C4)CC1 (configuration not stated),?,-6.4,-13.0%,10µM*,·,-5.8%
C=CCSc1nnc(-c2cccc3ccccc23)o1,52.4%,·,·,12.6µM*,·,·
Cc1nc2cc(NCc3nc4ccccc4n3Cc3ccccc3)ccc2n1C,?,-23.4,-8.6%,?,-29.9%[12.7 µM],44.7µM*
Cc1cnc(NC(=O)Nc2ccc(Cl)cc2)s1,22.2%,5.6,-12.7%,-9.7%,50.1µM*,15.6%
SMILES,HP1b binding inh,PI5P4K alpha inh,PLK1 PBD inh,JMJD2A Tudor inh,G9a inh,BAZ2B block
O=C(COC(=O)CCc1nc2ccccc2n1-c1ccccc1)Nc1ccc(N2CCCCC2)cc1,-6.2%,4.0,-6.7%,-20.3%,10µM*,?
O=C1C(=Cc2ccco2)C(=O)c2ccccc21,-15.6%,-24.9,?,?,12.6µM*,?
COc1cccc(CN2CCN(Cc3cccc4nonc34)CC2CCO)c1 (configuration not stated),?,-4.3,16.8µM*,?,-2.1%,-1.1%
COc1cccc(CNc2ccc3c(c2)ncn3C)c1OC,-4.4%,0.9,-26.5%,?,37.6%[59 µM],?
COc1ccc(-c2nnc3ccc(SCC(=O)Nc4cc(C)on4)nn23)cc1OC,?,3.7,2.7%,9.6%,-33.8%,·
Cc1cccc(-n2ccnc2SCC(=O)O)c1C,35.2%,3.0,-10.4%,-12.8%,-26.8%,-5.9%
C/C(=N\Nc1cccc(Cl)c1)C1(C)N(O)C(C)(C)C(c2ccco2)=[N+]1[O-] (configuration not stated),27.9%,6.4,-0.3%,-26.5%,44.7µM*,-34.0%
CC(C)(C)OC(=O)Nc1ccccc1-n1nnnc1C(C(=O)c1ccccc1)N1CCN(c2ccccn2)CC1 (configuration not stated),·,5.1,-9.8%,·,·,·
Cc1n[nH]c(=O)c2c(NC(=O)COC(=O)Cc3ccc(Cl)cc3Cl)oc(C)c12,36.8%,4.5,-7.6%,-13.6%,7.7%[0.501 µM],8.3%
O=c1c2cc(F)ccc2sn1-c1ccc(F)cc1,-4.2%,-90.0*,3.36µM*,20µM*,6.7%[0.501 µM],10µM*
CC1(C)Cc2c(C#N)c(OCC(=O)c3ccc(Cl)cc3)nc(-c3ccoc3)c2CO1,26.7%,3.5,-21.0%,0.8%,?,36.9%
CCC(C)NC(=O)CSc1ccc(NC(C)=O)cc1 (configuration not stated),27.4%,0.2,-0.9%,1.6%,-7.5%[12.7 µM],-3.3%
Oc1ccc(/C=N/Nc2cc(N3CCCC3)nc(N3CCCC3)n2)cc1,18.8%,·,-9.5%,-9.9%,3.0%,-1.3%
O=C(O)CSc1sc(=S)sc1SCC(=O)O,-0.1%,·,26.7µM*,?,44.7µM*,-29.2%
Cc1ccccc1SCC(=O)Nc1cc(C(F)(F)F)ccc1N1CCOCC1,56.0%,8.7,-13.3%,21.4%,19.5%,53.8%
Cc1ccc(NC(=O)Nc2c(C)n(C)n(-c3ccccc3)c2=O)cc1,17.0%,-2.0,0.8%,-1.4%,14.2%,-11.4%
Nc1c2c(nc3ccccc13)CCC2,23.8%,8.6,-7.0%,-22.2%,-17.7%[59 µM],-4.8%
N#Cc1ccccc1CSc1nnc(-c2ccccc2)o1,23.4%,·,·,6.3%,17.1%[59 µM],42.4%

# Assay outcomes: PubChem BioAssay, National Center for Advancing Translational Sciences (NCATS)
